From PubChem
Only a selection was taken, and hits are over-represented in it overall.
HT1080-NT tox: kills 2HG-producing HT-1080-NT fibrosarcoma cells | HT-1080-NT fibrosarcoma viability, CellTiter-Glo ATP luminescence, 48 h | Potency, µM (highest dose often 46.1 µM), hits mostly cytotoxic | 360,000 compounds, 1.6% hits | AID 686970;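 further: NT is the 2HG producing partner of a matched IDH1 knockdown line; nearly all actives have a fitted effect of over 55% in size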
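Read-out is CellTiter-Glo luminescence after 10 minutes at room temperature, following 48 hours' compound treatment of HT-1080-NT cells (750 cells/well, RPMI, 5% FBS, 37 degrees C).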
12-LOX inh: inhibitors of human 12S-lipoxygenase ALOX12; P18054; purified 12hLO, xylenol orange hydroperoxide absorbance; Potency, µM (series often up to 108 µM), usual class: inhibitors; 580,000 compounds, 1.1% hits; AID 1671190
Target sequence (P18054 whole entry, looked up): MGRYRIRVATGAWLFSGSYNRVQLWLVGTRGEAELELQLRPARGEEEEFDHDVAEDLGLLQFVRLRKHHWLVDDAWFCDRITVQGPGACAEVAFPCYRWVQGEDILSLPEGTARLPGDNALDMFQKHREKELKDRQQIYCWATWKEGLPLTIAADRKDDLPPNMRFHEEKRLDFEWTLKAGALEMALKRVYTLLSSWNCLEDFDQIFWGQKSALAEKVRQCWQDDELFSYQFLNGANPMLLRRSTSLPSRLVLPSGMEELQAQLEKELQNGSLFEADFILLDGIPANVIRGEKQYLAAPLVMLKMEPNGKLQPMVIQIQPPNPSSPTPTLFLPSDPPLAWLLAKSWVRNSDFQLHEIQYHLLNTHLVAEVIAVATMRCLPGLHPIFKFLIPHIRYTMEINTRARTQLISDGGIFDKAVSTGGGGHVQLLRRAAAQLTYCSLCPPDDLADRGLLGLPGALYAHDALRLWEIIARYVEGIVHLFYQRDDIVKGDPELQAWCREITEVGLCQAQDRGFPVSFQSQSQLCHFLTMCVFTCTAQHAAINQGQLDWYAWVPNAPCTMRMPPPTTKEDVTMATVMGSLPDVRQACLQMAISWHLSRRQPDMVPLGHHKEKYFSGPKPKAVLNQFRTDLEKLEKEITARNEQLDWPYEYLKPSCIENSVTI
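Purified human 12hLO (150 nM final) in 25 mM Hepes, 0.01% Triton X-100, pH 7.0 was preincubated 15 min at room temperature with compound. Then 40 uM arachidonic acid was added, 30 min. Hydroperoxide was read by Fe-XO absorbance ratio 573/405 nm.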
TDP1 cell noCPT: qHTS for Inhibitors of human tyrosyl-DNA phosphodiesterase 1 (TDP1): qHTS in cells in absence of CPT | 420,000 compounds, 15% hits | AID 686978, 2013 | DT40 Tdp1-/- hTDP1 cells, no CPT, ATP luminescence, 48 h | Potency, µM (highest dose often 46.2 µM), actives largely listed as inhibitors; further: nearly all actives have a fitted effect of over 55% in size
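Readout: luminescence from CellTiter-Glo after 30 min in the dark at RT. Cells: DT40 Tdp1-/- with stable hTDP1, 400/well. Exposure: compounds alone, ≥48 hr, 37 °C.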
IL-1B inflam inh: blocks inflammasome-driven IL-1 beta release; THP-1 LPS/ATP IL-1B secretion, AlphaLISA, 16 h; active compounds read low; activity change, % at 57.5 µM; 360,000 compounds, 4.7% hits; AID 743279; in the data active means activity change below about -50%; inconclusive means mostly about -30% to -49%
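Secreted IL-1B measured by AlphaLISA bead assay after 16 h compound exposure of THP-1 cells; compounds (final up to 57.5 uM) added 1 h before LPS (250 ng/mL) and ATP (1.25 mM) stimulation; lower signal means less secretion.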
HT1080 IDH1KD tx: toxicity to HT-1080 IDH1 knockdown cells (counter line). AID 686971. 360,000 compounds, 2% hits. Potency, µM (top dose mostly 46.1 µM), hits mostly cytotoxic. HT-1080 IDH1 knockdown viability, ATP luminescence, 48 h
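Knockdown cells (IDH1KD HT-1080) received compounds 2 h after plating at 750 cells/well and were kept 48 h at 37 °C in 5% FBS RPMI. A CellTiter-Glo luminescence read gave % activity for curve fitting.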
TDP1 cell CPT: DT40-hTDP1 cell growth loss with CPT | chicken DT40 Tdp1-/-;hTDP1 cells + 20 nM CPT, ATP luminescence, 48 h | Potency, µM (highest dose often 46.2 µM), actives largely listed as inhibitors | 420,000 compounds, 12% hits; further: nearly all actives have a fitted effect of over 55% in size
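Chicken DT40 Tdp1-/- cells stably complemented with human TDP1 were seeded at 400 cells/well in medium containing 20 nM camptothecin, exposed to pin-transferred compounds, and grown at 37 °C for at least 48 hr. Viability was read as ATP luminescence.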
Hits are given with their value; - = inactive; ? = inconclusive; . = no result given. Unless noted, the call rests on the fitted dose curve; in most records, active means well fitted curve in the direction sought with a large enough effect; inconclusive means small, poorly fitted or top-dose-only effect, or another doubt; inactive means no such curve, though single readings can be large; an effect the other way counts as inactive or inconclusive.

SMILES	HT1080-NT tox	12-LOX inh	TDP1 cell noCPT	IL-1B inflam inh	HT1080 IDH1KD tx	TDP1 cell CPT
COc1ccc(-c2cn3c(n2)sc2cc(C(=O)NCCc4ccc(OC)cc4OC)ccc23)cc1	.	-	9.2µM	.	.	7.3µM
Cc1ncccc1C(=O)N1CCCC(c2nc(-c3cccnc3)no2)CCNC(=O)CC1 (centres undefined)	.	-	.	.	.	.
Cc1ccc(OCC(=O)Nc2cccc(-c3nc4ccccc4s3)c2)cc1	.	-	?	.	.	?
N=C(N)c1ccnc(Sc2nc3ccccc3[nH]2)c1	.	-	.	.	.	.
C#Cc1cccc(NC(=O)C(C)OCC)c1 (centres undefined)	.	-	.	.	.	.
COC(=O)c1c(N)n(-c2cc(Cl)cc(Cl)c2)c2nc3ccccc3nc12	.	-	9.2µM	.	.	16µM
O=C1CCC(C(=O)OCc2c(Cl)cccc2Cl)=NN1	.	-	.	.	.	.
COc1ccc(/C=C2\SC(=S)NC2=O)cc1OS(=O)(=O)c1ccc(NC(C)=O)cc1	21µM	?	?	-	16µM	?
CCCCCCCCN1C(=O)[C@H](CC(=O)N2CCCCC2)C[C@@]2(C(=O)OC)CCCCC=C12	?	-	25.9µM	?	?	?
Cc1cccc(N2CCN(C(=O)c3cc(C)oc3C)CC2C)c1 (centres undefined)	-	-	16.4µM	?	-	?
CCOc1cccc2cc(-c3csc(Nc4cccc(C(F)(F)F)c4)n3)c(=O)oc12	.	-	.	.	.	.
CCCCCCCC1CC(CSC(=N)N)OC1=O (centres undefined)	-	-	21µM	-99	-	15µM
O=C(c1cc(C2CC2)nc2ccc(Br)cc12)N1N=C(C(F)F)CC1(O)C(F)F (centres undefined)	?	-	16µM	?	-	16µM
COCCOCCn1c(/C=C/c2ccccc2)nc2ccccc21	?	-	?	-	?	?
CC[C@@]12C(=O)N(c3ccc(OC)cc3)C(=O)N1[C@H](c1ccc(Cl)cc1)[C@@H]1C(=O)N(C3CCCCC3)C(=O)[C@@H]12	-	-	?	?	-	21µM
C=C[C@]1(C)C[C@@H](OC(=O)CSC(C)(C)CNC(=O)[C@H](N)C(C)C)[C@]2(C)[C@H](C)CC[C@]3(CCC(=O)[C@H]32)[C@@H](C)[C@@H]1O	.	.	0.27µM	.	.	0.24µM
O=C(c1ccccc1)c1ccc(-c2ccc(O)cc2)cc1	18.4µM	-	-	-80.5	?	-
Cc1cccc(OCC(=O)NCC(=O)N/N=C/c2ccccc2)c1	-	-	-	-	-	-
CCOc1ccc(S(=O)(=O)Nc2cc(OC)ccc2OC)cc1	0.18µM	-	0.33µM	-	?	0.37µM
COC(=O)c1c(C)[nH]c(C(=O)OC(C)C(=O)NC2CC2)c1C (centres undefined)	.	-	.	.	.	.
O=C1Nc2c(Cl)cccc2C1=O	?	-	23µM	-	?	15µM
C/C(=N\NC(=S)NCc1ccccc1)c1ccco1	-	?	?	-	-	?
COC(=O)c1cc(S(=O)(=O)N(C)CC(=O)N2CCN(c3ccc(C(C)=O)cc3)CC2)cn1C	.	-	.	.	.	.
Cc1cc(C)c(S(=O)(=O)NCC(c2cccnc2)N2CCN(Cc3ccccc3)CC2)c(C)c1 (centres undefined)	-	-	?	-	-	?
O=C(Nc1ccc(C(=O)N2CCN(c3ccncc3)CC2)cc1)c1ccc(Br)o1	-	-	?	-	-	-
Cc1nc2ccccc2c(=O)n1/N=C/c1c(O)ccc2ccccc12	?	-	18.4µM	-	?	?
CCCc1noc(-c2cccn3c(CNC(=O)c4ccccc4Cl)nnc23)n1	.	-	.	.	.	.
O=C(Cc1csc(Nc2nc(=S)[nH]c3ccccc23)n1)NCc1ccccc1Cl	-	-	4.6µM	-	-	21µM
Cc1ccccc1C(=O)N1CCC(c2nc3ccccc3o2)CC1	.	-	.	.	.	.
CCCCC1CC(CSC(=N)N)OC1=O (centres undefined)	-	?	?	-	-	?
